Laboratory results published in PubChem BioAssay.
Values without a mark were called inactive. Activity calls are given as the source filed them.

Assay: plasmodial surface anion channel blockers, osmotic lysis – cell-based, P. falciparum Indochina, OD700, 2 h, primary screen (AID 1155);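 also: lysis reports solute entry through the parasite surface anion channel PSAC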
Details: P. falciparum Indochina infected erythrocytes, higher = more signal, called active from +8 up or from −8 down

SMILES | z-score
C=CCC1=C[C@H]2[C@H]([C@@H]3C=C[C@]2(CC=C)C(=O)[C@]32CO2)[C@@]2(CO2)C1=O | -0.877
Cc1ccc(S[C@]2(C(=O)O)CC(=O)N(Cc3ccccc3)[C@@H]2c2ccc(CO)cc2)cc1 | -0.263
CCCNC(=O)[C@@H]1c2ccccc2C(=O)N(Cc2cc(F)cc(C(F)(F)F)c2)[C@H]1c1ccc(CO)cc1 | -0.314
O=C1c2ccccc2[C@](Cc2ccccc2I)(C(=O)O)[C@H](c2ccc(CO)cc2)N1C1CCCCC1 | 0.525
[N-]=[N+]=NCc1ccccc1C[C@]1(C(N)=O)N=C(c2ccc(OCCCO)cc2)O[C@H]1c1ccccc1CN=[N+]=[N-] | 19.8 (active)
CO[C@H]1COC(=O)[C@H](C)NC(=O)CC=C[C@@H](C)[C@H](NS(=O)(=O)c2ccc(C)cc2)COC(=O)[C@@H](OCc2ccccc2)C=C[C@@H]1C | 0.637
COC(=O)c1c(CC[C@@H](CO)NC(=O)N[C@H](Cn2cc(-c3cncn3C)nn2)C(C)C)oc(C(C)=O)c1C(=O)OC | -0.0063
C=C(COC)/C(=C/C[C@@H](OC(C)=O)c1cccc(OCCO)c1)c1cc(C(=O)OC)ccc1OC | 0.098
CC(C)[Si]1(C(C)C)O[C@@H](c2ccccc2)c2cc(C3CC3)nc(-c3ccc(Oc4ccccc4)cc3)c21 | -0.0994
